Screens deposited in PubChem BioAssay by several laboratories.
BoNT-F LC inh – BoNT/F light chain protease inhibitors, primary screen, biochemical, flow cytometry, MLPCN library; Multiplex microsphere protease cleavage assay; inhibition, % at 10 µM; actives 0.22% (n = 360,000); AID 588497, 2011; in the data active means inhibition above about 35%, passing the limit was not always enough; inconclusive means no clear call, values can overlap the other calls
3CLpro inhibitor – SARS-CoV 3CLpro protease inhibitors, primary screen, biochemical, quenched FRET; recombinant SARS-CoV 3CLpro, quenched FRET peptide cleavage; inhibition, % at 6 µM; actives 0.14% (n = 290,000); AID 1706, 2009; in the data active means inhibition above about 12%
Bead autofluor – compound fluorescence in toxin protease inhibitor counterscreen | compound autofluorescence counterscreen, microsphere flow cytometry; stronger effect = higher value | fluorescence intensity (concentration not given with the values) | actives 3.1% (n = 360,000) | AID 624483; in the data active means fluorescence intensity above about 16000; inconclusive means no clear call, values can overlap the other calls
Anthrax LF inh2 – Bacillus anthracis LF protease inhibitors, primary screen, biochemical, multiplex microsphere, MLPCN library; inhibition, % at 10 µM; multiplex microsphere protease cleavage assay; actives 0.12% (n = 360,000); Lethal factor (Bacillus anthracis), P15917
BoNT A protease – BoNT/A light chain protease inhibitors, primary screen, biochemical, flow cytometry, MLPCN library; inhibition, % at 10 µM; multiplex microsphere protease substrate cleavage; actives 0.17% (n = 360,000); Botulinum neurotoxin type A light chain protease (Clostridium botulinum A str. ATCC 3502); AID 588499, 2011
Hits are given with their value; – = inactive; ? = inconclusive; · = not tested or not shown. In the library only some 3.5% were active in any assay of this set; here they are far more common. Unless noted, no stated cut-off is given here; in the data, active means inhibition above about 30%; inconclusive means no clear call, values can overlap the other calls; inactive means below that.

SMILES	BoNT-F LC inh	3CLpro inhibitor	Bead autofluor	Anthrax LF inh2	BoNT A protease
O=P(Nc1ccccc1)(Nc1ccccc1)Oc1cccc(Cl)c1	–	–	17171	–	?
CC1=C(C(=O)Nc2ccccc2)C(c2cccnc2)n2nc(-c3cccnc3)nc2N1 (centres undefined)	–	–	22749	–	–
Cc1ccc(OCCN2C(=O)c3ccccc3C2=O)c(C)c1	–	–	–	–	–
COC(=O)CN(C#N)c1nc(N(C)C)nc(N(C)C)n1	–	–	–	–	–
CCOC(=O)c1[nH]cnc1C(=O)Nc1ccncc1	–	–	–	–	–
Cc1cc(C)n(C(=O)CNC(=O)Cc2ccccc2)n1	–	–	–	–	–
Cc1ccccc1OCCCN1CCCC1	–	–	17560	–	?
CC1CCN(C(=O)c2nc[nH]c2C(=O)OCCNC(=O)OC(C)(C)C)CC1	–	·	–	–	–
C[C@H]1CN([C@@H](C)CO)C(=O)CCCn2cc(nn2)CO[C@@H]1CN(C)C(=O)Nc1ccc2c(c1)OCO2	–	·	–	–	–
Cc1ccccc1OCC(=O)Nc1ccc2c(c1)COC2=O	–	–	20173	–	–
NNC(=O)c1ccc(COc2ccccc2)cc1	–	–	–	–	–
COCCn1c(COc2ccccc2)nnc1SCC(N)=O	–	–	21005	–	?
Nn1c(SCC(=O)Nc2ccc(Oc3ccccc3)cc2)nnc1C1CC1	–	–	–	–	–
COc1ccccc1N(CN1CCCC1=O)C(=O)COc1ccccc1	–	–	16310	–	–
O=C(Cn1cnc2ccccc2c1=O)c1ccc(Cl)cc1	–	–	–	–	–
O=C(CSc1nnc(-c2ccccc2)n1-c1ccccc1)c1ccc[nH]1	–	–	–	–	–
CC(=NOC(=O)c1ccc(Cl)cc1)c1nccs1	–	·	–	–	–
Cc1ccc(N(CN2CCCC2=O)C(=O)c2ccc(OC(C)C)cc2)cc1	–	–	19242	–	?
CCCCOc1ccc(C(=O)NCC(=O)N2CC(C)OC(C)C2)cc1 (centres undefined)	–	·	–	–	–
O=[N+]([O-])c1cc(/C=N/O)ccc1SCc1ccccc1	–	–	22700	–	?
O=C1CCCC/C=C\C[C@H](CC(=O)N(CCO)Cc2ccccc2)C(=O)N[C@@H](Cc2ccccc2)CO1	–	·	–	–	–
O=C(Nc1ccc(F)cc1)N1CCN(c2nc3ccccc3s2)CC1	–	–	–	–	–
Cc1nnc(NC(=O)C2CCN(c3cnccn3)CC2)s1	–	–	22414	–	–
O=C(Nc1sc2c(c1C(=O)NCc1ccco1)CCCC2)c1ccc2c(c1)OCO2	–	–	21722	–	–
CCOc1ccccc1CN1C(=O)C2(OCCO2)c2ccccc21	?	–	–	–	–
SMILES	BoNT-F LC inh	3CLpro inhibitor	Bead autofluor	Anthrax LF inh2	BoNT A protease
Cc1cc(Cl)c(S(=O)(=O)NCc2cccnc2)cc1OCC(=O)NC1CCCCC1	–	–	–	–	–
Cc1ccc(C)c(NC(=O)c2cnc3n(c2=O)CCS3)c1	–	–	–	–	–
O=S(=O)(c1cccs1)n1cccn1	–	–	–	–	–
O=C(Cn1nc(C(F)(F)F)c2c1CCCC2)Nc1ccc2c(c1)OCO2	–	–	21133	–	–
CC(C)(C)c1ccc(-c2csc(NNC3=NCCCCC3)n2)cc1	–	–	20221	–	?
CCOC(=O)CN(C(=O)CSc1nnc2c(n1)[nH]c1ccc(OC)cc12)c1ccc(F)cc1	–	–	22990	–	–
COc1ccc(C2SCC(=O)Nc3c2c(C)nn3C2CCOC(C)(C)C2)cc1OC (centres undefined)	–	–	23587	–	?
O=C(CCCCCn1c(=S)[nH]c2cc3c(cc2c1=O)OCO3)N1CCN(c2ccccc2)CC1	–	–	–	–	–
COc1ccc(C2C(C(=O)O)CC(=O)N2C2CCCCC2)cc1 (centres undefined)	–	–	20476	–	?
O=C(Cc1ccccc1)Nc1ccc(N2CCN(Cc3ccccc3F)CC2)cc1	–	–	17943	–	?
COc1ccc(NC(=O)c2c(C(F)(F)F)nn(C)c2SCc2ccccc2Cl)cc1	–	–	19414	–	–
O=C(c1cc(-c2ccc(Cl)cc2)n(-c2ccc(Cl)cc2)n1)N1CCOCC1	–	–	–	–	–
O=C(NCc1ccc(Cl)cc1Cl)C(=O)N1CCCCC1	–	–	–	–	–
COc1ccccc1-c1nnc(SCC(=O)Nc2ccc(S(N)(=O)=O)cc2)n1C	–	–	21773	–	–
O=C(N/N=C/c1cccnc1)c1cccs1	–	–	–	–	–
CCOc1ccccc1NC(=O)CSc1nc2cccnc2n1C	–	–	–	–	–
O=P(Nc1ccccc1)(Nc1ccccc1)Oc1ccccc1	–	–	–	–	–
CC1CCN(S(=O)(=O)c2ccc3c(c2)c(=O)c(C(=O)NCc2ccco2)cn3C)CC1	37.7	–	–	–	–
O=C(NC1CCCC1)C1c2ccccc2OCC(=O)N1CCCN1CCOCC1 (centres undefined)	–	·	–	–	–
CC(=O)Nc1ccc(-c2nnc(SCc3c(C)cc(C)cc3C)n2C)cc1	–	–	23890	–	–
COCCN(C(=O)CSc1nnc(C)n1-c1ccccc1)c1c(N)n(Cc2ccccc2)c(=O)[nH]c1=O	–	–	–	–	–
c1cncc(Nc2nc(-c3ccncc3)cs2)c1	–	–	18714	–	–
CCOC(=O)CSc1ncc(OC)c(=O)[nH]1	–	–	–	–	–
O=C(Nc1ccc(N2CCOCC2)cc1)c1cccc2ccccc12	–	–	–	–	–
Cc1ccc(CNC(=O)c2cccc(-n3cnnn3)c2)cc1	–	–	23751	–	–
CCN(CC)C(=O)CSc1nnc(-c2ccncc2)n1N	–	–	16267	–	–
CCOc1ccc(-n2c(=O)cc(N3CCN(c4ccccc4)CC3)[nH]c2=O)cc1	–	–	21972	–	–
CCN1CCN(Cc2oc(CO)cc(=O)c2O)CC1	–	–	19271	–	?
